# Assay results reported in PubChem BioAssay AID1304 (The Scripps Research Institute Molecular Screening Center, 2008).
# About 800 (0.36%) of roughly 220,000 compounds were called active. Only a selection was taken, and actives are over-represented in it overall. Values without a mark were called inactive. No stated cut-off is given here; in the data, active means activation above about 33% (passing the limit was not always enough); inactive means the rest.
# Target: Neuropeptide Y receptor type 1 (Homo sapiens) (UniProt P25929)
# Sequence (P25929 whole entry, looked up): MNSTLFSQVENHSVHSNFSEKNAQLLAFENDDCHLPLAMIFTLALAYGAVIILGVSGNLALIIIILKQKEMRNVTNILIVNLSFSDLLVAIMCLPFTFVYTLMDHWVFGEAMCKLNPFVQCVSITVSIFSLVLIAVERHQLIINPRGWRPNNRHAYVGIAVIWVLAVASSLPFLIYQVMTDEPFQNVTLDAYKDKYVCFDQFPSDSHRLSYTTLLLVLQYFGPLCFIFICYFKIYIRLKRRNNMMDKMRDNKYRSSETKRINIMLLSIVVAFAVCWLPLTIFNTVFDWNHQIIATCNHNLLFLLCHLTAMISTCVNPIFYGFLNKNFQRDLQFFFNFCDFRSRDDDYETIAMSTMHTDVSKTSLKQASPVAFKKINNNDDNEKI
# Experiment: NPY-Y1 receptor potentiators or agonists, primary screen, cell-based (AID 1304);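 further: cells stimulated with NPY at EC10 then isoproterenol at EC100; 0% = low agonist plus stimulus and 100% = saturating agonist plus stimulus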
# Conditions: NPY-Y1 expressing cells, potentiator/agonist activation; at 3.6 µM; hits give high values
row,Compound,activation
1,CCOc1ccc(C(=O)NC(=S)Nc2ccc(NC(=O)C(C)C)cc2)cc1[N+](=O)[O-],-12.8%
2,CCOC(=O)CCCNC(=O)COC(=O)/C=C/c1ccc2c(c1)OCO2,-7.21%
3,COc1cc(N2C(=O)CC3(CCCC3)CC2=O)cc(OC)c1OC,-14.9%
4,O=C(c1cc(COc2c(F)cccc2F)on1)N1CCSCC1,3.08%
5,N#Cc1ccc(C(=O)Nc2nc(-c3cccs3)c(C(=O)C(F)(F)F)s2)cc1,45.4% (active)
6,COc1ccc(NC(=O)c2nc(-n3nc(C)cc3C)ccc2Cl)cc1Cl,9.04%
7,CCCCCCCCCCCCN1C(=O)CSC1c1cccnc1 (centres undefined),5.01%
8,Cc1cc(/C=C2/SC(=O)N(CC(=O)N3CCCC3)C2=O)ccc1N1CCOCC1,15.8%
9,CCOC(=O)c1[nH]ncc1CN1CCCC(C(=O)c2ccc(OC)cc2C)C1 (centres undefined),-0.54%
10,O=C(Nc1ccc2c(c1)CCC2)c1cccc(S(=O)(=O)N2CCN(c3ccc(F)cc3)CC2)c1,24.4%
11,C#CCOCCOCCOCCNc1nc(N2CCN(C(=O)C(Cc3ccc(O)cc3)n3cc(C(N)CC(C)C)nn3)CC2)nc(N2CCN(C(=O)C(Cc3ccc(O)cc3)n3cc(C(N)C(C)CC)nn3)CC2)n1 (centres undefined),11.7%
12,Cc1cc(NC(=O)COC(=O)COc2ccc(Cl)cc2C)c([N+](=O)[O-])cc1C,-0.92%
13,CCSc1sc(CC)cc1C=O,-2.95%
14,CCC(C)Cn1c(O)cc2nn(-c3nc4ccccc4s3)c(=O)c-2c1C (centres undefined),13.9%
15,CCOC(=O)C1(S(=O)(=O)c2ccccc2)CCN(Cc2ccccc2)CC1,3.32%
16,CC(C)(C)NC(=O)COc1ccc(CNc2ccc3[nH]c(=O)[nH]c3c2)cc1,2.35%
17,COc1ccc(C2c3[nH]c4ccccc4c3CCN2CCCn2cccn2)cc1C (centres undefined),-23.6%
18,COc1ccc(C(=O)C2CCCN(Cc3ccc4nonc4c3)C2)c(C)c1 (centres undefined),-11.8%
19,O=[N+]([O-])c1cc(Cl)cc(/C=N/NC(=S)Nc2cc(S(=O)(=O)N3CCOCC3)ccc2Cl)c1O,77.5% (active)
20,Nc1nc(SCc2ccc([N+](=O)[O-])cc2)c2ncn(C3OC(CO)C(O)C3O)c2n1 (centres undefined),-25.4%

row,Compound,activation
1,NC(=O)CC[C@@H]1NC(=O)[C@H](CO)NC(=O)c2cc([N+](=O)[O-])cc(I)c2NCC[C@@H](C(N)=O)NC1=O,-22.3%
2,Cc1nccn1CC(=O)N/N=C/c1ccc(O)c(O)c1,2.53%
3,Cc1coc2c(O)cc3c(c12)OC1(N2CCCCC2)C(=O)NCCCC31 (centres undefined),90.8% (active)
4,CS(=O)(=O)n1nc(-c2ccco2)nc1N,-9.25%
5,O=C1CC(c2cccc(Cl)c2)CC(O)=C1C=Nc1ccccc1 (centres undefined),-11.9%
6,O=C1/C(=C/c2coc3ccc(O)cc3c2=O)SC(=S)N1c1ccccc1,47% (active)
7,Cc1cc(C)c(NC(=O)C[N+](C)(C)CC(O)COc2cccc3ccccc23)c(C)c1 (centres undefined),86.4% (active)
8,O=C(Nc1ccc(F)cc1F)N1CCCN(CCOc2ccccc2)CC1,4.67%
9,O=[N+]([O-])c1ccc(N2CCN(CC(O)COc3ccccc3)CC2)cc1 (centres undefined),20.4%
10,CC(=O)c1ccc(NC(=O)Nc2ccc([N+](=O)[O-])cc2C)cc1,-8.87%
11,Cc1ccc(NC(=O)CCOc2ccccc2)cc1S(=O)(=O)Nc1ccccc1Cl,21.9%
12,O=C(O)C1CCN(c2ccc([N+](=O)[O-])cc2[N+](=O)[O-])CC1,-10.1%
13,CCOC(=O)c1c(C)nc2c(c1C)c(=O)oc1ccccc12,-22%
14,CN(C)Cc1c(O)ccc2occ(C(O)c3ccccc3)c12 (centres undefined),105% (active)
15,CC1=C/C(=N\OS(=O)(=O)c2ccccc2)C=CC1=O,44.8% (active)
16,S=c1[nH]nc(-c2cc(-c3ccsc3)n[nH]2)n1-c1ccccc1,-8.71%
17,Cc1ccc(NC(=O)CC(=O)Nc2ccc(C)cc2)cc1,-0.47%
18,CC(=O)N1CC[n+]2c(-c3ccc([N+](=O)[O-])cc3)csc21,13.5%
19,O=C(Nc1nnc(Cc2ccc(Cl)cc2)s1)c1ccncc1,-10.8%
20,COc1ccc2[nH]c3ccc(OC)cc3c2c1,64.7% (active)

row,Compound,activation
1,S=C(NCc1ccc2c(c1)OCO2)NCc1ccco1,-4.25%
2,O=C(NCCCNc1ccc([N+](=O)[O-])cc1Cl)c1ccccc1F,-0.79%
3,CC(C)(C)NC(=O)Cn1c(SCC(=O)Nc2nccs2)nc2ccccc21,-9.44%
4,Cn1cnnc1SCC(=O)NNC(=O)COc1ccc(Br)cc1,-5.38%
5,Nc1c(-c2cccc(Cl)c2)cnn1-c1cccc([N+](=O)[O-])c1,43.2%
6,COCCCNC(NC(=O)c1ccc(OC)cc1)C(Cl)(Cl)Cl (centres undefined),15.6%
7,CN1C(=O)c2ccccc2C(C(=O)NCCCN2CCCC2)C1c1c[nH]c2ccccc12 (centres undefined),51.1% (active)
8,CC(=O)NC(=S)NNC(=O)c1ccc(Br)cc1,-6.38%
9,Cc1ccc(OCC(=O)c2cc(C)n(Cc3ccco3)c2C)c([N+](=O)[O-])n1,1.91%
10,CN(c1ccccc1)S(=O)(=O)c1cccc(NC(=O)Cc2c(F)cccc2Cl)c1,-12%
11,CCCCNC(=O)C1CCC(CNS(=O)(=O)c2ccc(NC(C)=O)cc2)CC1 (centres undefined),-15.8%
12,COc1ccc(C(=O)C2CCCN(Cc3cccn3-c3ccccn3)C2)c(C)c1 (centres undefined),79.6% (active)
13,CCc1cc(-c2n[nH]c(=S)n2CC(C)C)cs1,-23.7%
14,S=c1[nH]nc(-c2cc(-c3ccccc3)n[nH]2)n1/N=C/c1c2ccccc2cc2ccccc12,6.62%
15,Cc1c(CN2CCCCC2)c(O)n(CCO)c(=O)c1C#N,10.5%
16,O=C(/C=C/c1cnc2ccccc2n1)NC1CCCCCC1,-3.45%
17,Cc1cc([N+](=O)[O-])c(NC2CCCCC2)c([N+](=O)[O-])c1,-19.9%
18,Cc1cnc(C(=O)OCC(=O)N2CCc3ccccc32)cn1,-19.3%
19,COc1ccccc1N(C)S(=O)(=O)c1ccc(Cl)c(C(=O)N2CCC(C(N)=O)CC2)c1,29.7%
